Among the data in the supplement of paper PMC6555819 are PBM binding z-score values, retold here.

Test in all cases: PBM binding z-score (relative to random genomic background probes); higher = stronger binding; sequences stand for … in GC…GCGATTGACAGCGTAGAATGAAGG
Test [1] concerns FXR:RXRa (NR concentration 270 nM, RXRa partner concentration 90 nM). The procedure, abridged: (§1)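 Regression normalization was applied to scanned fluorescence from custom Agilent 4×180K protein-binding microarrays. Before scanning, arrays were incubated 1 h with ligand-free nuclear receptor dimers, and binding was detected with antibodies against each partner (one per run). Binding z-scores use the random background probes as reference.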

The subject of test [2] is LXRa:RXRa (NR concentration 270 nM, RXRa partner concentration 90 nM). The gist of the method: as §1
The subject of test [3] is LXRa homodimer (NR concentration 270 nM). The procedure, abridged: as §1
For test [4], the system named is LXRb:RXRa (NR concentration 270 nM, RXRa partner concentration 90 nM). The gist of the method:
as §1

The test system of test [5] is LXRb homodimer (NR concentration 270 nM). The gist of the method: as §1
The test system of test [6] is PPARa:RXRa (NR concentration 270 nM, RXRa partner concentration 90 nM). The procedure, abridged:
as §1

The subject of test [7] is PPARg:RXRa (NR concentration 180 nM, RXRa partner concentration 90 nM). The procedure, abridged: as §1
Test [8] deals with PPARg:RXRa 270nM:90nM, anti-RXR (NR concentration 270 nM, RXRa partner concentration 90 nM). The procedure, abridged:
as §1

Test [9] concerns PPARg:RXRa 30nM:10nM, anti-RXR (NR concentration 30 nM, RXRa partner concentration 10 nM). The procedure, abridged: as §1
In test [10] the test system is PPARg:RXRa 90nM:30nM, anti-RXR (NR concentration 90 nM, RXRa partner concentration 30 nM). The gist of the method: as §1
In test [11] the test system is PPARg:RXRa DBDmut IVT, anti-RXR (DBD mutation: RXRa K156A/R161A, NR concentration 270 nM, RXRa partner concentration 90 nM). The procedure, abridged:
as §1

For test [12], the system named is PPARg:RXRa IVT, anti-PPARg (NR concentration 270 nM, RXRa partner concentration 90 nM). The gist of the method:
as §1

For test [13], the system named is PPARg DBDmut:RXRa IVT, anti-PPARg (DBD mutation: PPARg1 K132A/R137A, NR concentration 270 nM, RXRa partner concentration 90 nM). The gist of the method: as §1
Test [14] concerns PPARg DBDmut IVT, anti-PPARg (DBD mutation: PPARg1 K132A/R137A, NR concentration 270 nM). The procedure, abridged: as §1
The test system of test [15] is PPARg homodimer (NR concentration 180 nM). The procedure, abridged: as §1
Test [16] deals with PXR:RXRa (NR concentration 270 nM, RXRa partner concentration 90 nM). The gist of the method:
as §1

The subject of test [17] is PXR homodimer (NR concentration 270 nM). The procedure, abridged: as §1
In test [18] the test system is RARa:RXR (NR concentration 270 nM, RXRa partner concentration 90 nM). The procedure, abridged:
as §1

The test system of test [19] is RARa homodimer (NR concentration 270 nM). The gist of the method: as §1
Test [20] concerns RARb:RXRa (NR concentration 270 nM, RXRa partner concentration 90 nM). The gist of the method: as §1

As for CCTTACGGGTCAAGATTATAGCACGGGTGGTACG, the PBM binding z-score is 4.99 in [1]; 3.15 in test [2]; 0.00162 in test [3]; 2.76 in test [4]; 0.37 in test [5]; 4.61 in test [6]. Further, the PBM binding z-score in test [7] was found to be 3.55; in [8], 3.6; in test [9] it was 1.65; in [10], 2.56; in test [11] it was 1.74; in test [12] it was 2.81. In addition, the PBM binding z-score in test [13] is -0.14; in [14] it was 0.0306; in test [15], 2.2; in test [16], 2.85; in test [17], -0.0377; in [18], 4.07. Also, the PBM binding z-score was found to be 1.11 in test [19] and 3.98 in test [20].
TCTTGTAGATCAATAGCGGTTAAGAAAGTGCGCT: the PBM binding z-score in [1] is 0.25; in [2] it was 0.57; in test [3], 0.174; in test [4], 0.435; in [5], -0.253; in test [6], 0.5. The PBM binding z-score is -0.524 in test [7]; 1.28 in [8]; 2.75 in test [9]; 2.17 in test [10]; 1.73 in [11]; 0.605 in test [12]. Moreover, the PBM binding z-score in [13] is -0.463; in [14] it was 0.835; in test [15], 0.226; in test [16] it was 0.449; in [17], 0.123; in [18], 0.439. Moreover, the PBM binding z-score in [19] is 0.667; in test [20], -0.0234.
Regarding CCTATTAGTTGACCATAAGGGCAACCGTAGCTCG, the PBM binding z-score is 0.644 in test [1]; 0.364 in test [2]; 0.502 in test [3]; 0.478 in [4]; 0.7 in test [5]; 0.679 in test [6]. Besides, the PBM binding z-score is 0.376 in test [7]; 0.487 in [8]; 0.0256 in [9]; 0.357 in test [10]; 0.583 in test [11]; 0.704 in test [12]. The PBM binding z-score was determined as 0.408 in test [13]; 0.82 in [14]; 1.76 in [15]; 0.746 in test [16]; 0.617 in test [17]; 0.869 in test [18]. For the same sequence, the PBM binding z-score was determined as 1.7 in test [19] and 1.66 in [20].
Regarding CCTTACGGGTCTCGAGGTTATAGCACGACGAGCG, the PBM binding z-score was 0.0293 in test [1]; 0.421 in test [2]; -0.197 in test [3]; 0.31 in test [4]; -0.922 in test [5]; 1.15 in test [6]. Besides, the PBM binding z-score in test [7] was 0.785; in test [8] it was 0.313; in [9], -0.359; in test [10], -0.392; in [11], -0.507; in test [12], 0.298. Besides, the PBM binding z-score in [13] was -0.399; in [14], -0.982; in [15], 0.167; in test [16], 0.396; in test [17], -0.353; in test [18], 0.806. The PBM binding z-score in [19] is -0.452; in [20], 0.666.
ACTAGCAGGCCAAGTTTTGGTCACTCAAACAAAG: the PBM binding z-score is -0.294 in test [1]; -0.403 in test [2]; -0.274 in [3]; -0.34 in test [4]; -0.558 in test [5]; -0.0813 in test [6]. Besides, the PBM binding z-score was -0.156 in test [7]; -0.261 in test [8]; -0.692 in test [9]; -0.457 in [10]; 0.635 in test [11]; 0.635 in test [12]. The PBM binding z-score in [13] was -0.425; in test [14], -0.348; in test [15], -0.321; in test [16], -0.259; in test [17], -0.809; in [18], 0.113. Moreover, the results for the PBM binding z-score in test [19] and in test [20] were -0.612 and 0.742, respectively.
As for GGAACGAGGGCATTCGAGGTGATAGCATGGCGAT, the PBM binding z-score in test [1] was 1.32; in test [2] it was 3.38; in test [3], -0.432; in [4] it was 0.556; in test [5], -0.578; in [6], 2. Also, the PBM binding z-score worked out at 1.28 in test [7]; 0.75 in test [8]; 0.0745 in test [9]; 0.494 in test [10]; 3.12 in [11]; 2.76 in test [12]. In addition, the PBM binding z-score was 0.0817 in test [13]; -0.391 in [14]; 0.378 in test [15]; 2.36 in test [16]; 0.0978 in [17]; 1.4 in test [18]. For the same sequence, the PBM binding z-score in [19] was -0.289; in test [20], 1.97.
As for GATACAGGGTCAAGGCCAGAGCACGCGTATTGAT, the PBM binding z-score in test [1] was 6.68; in [2] it was 4.17; in test [3], 0.0226; in test [4] it was 3.67; in [5] it was -0.301; in test [6], 5.48. The PBM binding z-score in test [7] was determined as 5.84; in [8], 5.3; in test [9], 2.03; in test [10], 4.13; in test [11], 2.49; in test [12], 4.08. Besides, the PBM binding z-score in [13] was determined as 0.585; in [14], 0.0811; in [15], 2.41; in test [16] it was 3.86; in [17] it was 0.352; in test [18], 4.64. The values for the PBM binding z-score in test [19] and in test [20] were 0.569 and 4.5, respectively.
